Test systems include MET; MKK7; MKNK1; MKNK2; MLK2; MLK3; MRCKA.
Holding throughout (details): concentration: 1 μM, replicates: in singlicate; n = 1
For a further assay, the system named is T1, MINK.
T1 construct: gene MINK1

The test system of a further assay is T2, MLCK.
T2 construct: gene MYLK3

In a further assay the test system is T3, MLK1.
T3 construct: gene MAP3K9

Each structure is given as a SMILES string.
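Note: KINOMEscan kinase panel screen.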

For `FC(F)(F)c1ccc(-c2ncn(CCCN3CCOCC3)c2-c2ccncc2)cc1` [SB-217780], the “%Inh” value in the assay on MET is reported as 4%; with MINK it was 0%; in the assay with MKK7, 0%; with MKNK1 it was 16%; in the assay on MKNK2, 58%; in the assay on MLCK it was 0%. Besides, the “%Inh” value with MLK1 came out at 0%; in the assay with MLK2, 2%; in the assay with MLK3, 5%; in the assay with MRCKA it was 0%.

As for `CCCC(=O)Nc1n[nH]c2ncc(-c3cccc4ccccc34)cc12` [SB-642057], the “%Inh” value in the assay with MET came out at 0%; with MINK, 21%; with MKK7, 0%; with MKNK1, 10%; with MKNK2, 7%; in the assay with MLCK, 0%. The “%Inh” value came to 0% in the assay on MLK1, 0% in the assay with MLK2, 0% in the assay with MLK3 and 9% in the assay on MRCKA.

`COc1cc2ncn(-c3cc(OCc4ccc(S(C)(=O)=O)cc4)c(C(N)=O)s3)c2cc1OC` [GW869979]: the “%Inh” value with MET was 9%; with MINK, 38%; in the assay on MKK7, 6%; in the assay on MKNK1, 0%; with MKNK2, 12%; in the assay on MLCK it was 0%. Moreover, the “%Inh” value in the assay on MLK1 amounted to 4%; in the assay on MLK2 it was 0%; in the assay on MLK3 it was 0%; in the assay with MRCKA, 0%.

Consider `Cl.NS(=O)(=O)c1cccc(Nc2cc(-c3ccc(F)cc3)n[nH]2)c1` [GW824645], for which the “%Inh” value with MET is reported as 0%; in the assay with MINK, 57%; in the assay on MKK7, 19%; with MKNK1, 8%; in the assay on MKNK2 it was 0%; in the assay on MLCK, 29%. The “%Inh” value with MLK1 is 0%; in the assay on MLK2, 4%; in the assay on MLK3 it was 0%; in the assay on MRCKA, 0%.

With `Nc1ncnc2c1ncn2-c1ccc(Cl)cc1` [AH2635], the “%Inh” value with MET worked out at 0%; with MINK, 0%; with MKK7 it was 0%; with MKNK1 it was 26%; with MKNK2 it was 24%; in the assay with MLCK it was 0%. Moreover, the “%Inh” value in the assay on MLK1 was determined as 0%; with MLK2, 18%; with MLK3, 15%; in the assay on MRCKA it was 0%.

Turning to `Nc1nc(-c2ccccc2F)c(-c2ccnc3ccccc23)s1` [GW560459], the “%Inh” value turned out to be 0% in the assay on MET; 81% in the assay on MINK; 15% with MKK7; 12% in the assay on MKNK1; 0% with MKNK2; 0% in the assay with MLCK. Further, the “%Inh” value in the assay on MLK1 was determined as 0%; in the assay with MLK2, 0%; in the assay with MLK3 it was 5%; in the assay on MRCKA, 15%.

Turning to `Cc1nc(N(C)[C@H]2CN(C(=O)CC#N)CC[C@H]2C)c2cc[nH]c2n1`, the “%Inh” value in the assay with MET, in the assay with MINK, in the assay with MKK7, in the assay on MKNK1, with MKNK2 and in the assay on MLCK was 0% throughout. Further, the “%Inh” value with MLK1 was determined as 0%; with MLK2, 11%; in the assay on MLK3, 0%; in the assay with MRCKA, 0%.

`COc1ccc(CNC(=O)NC2CCN(c3ccnc(Nc4ccc(F)cc4)n3)C2)cc1` (centres unmarked) [GSK1379706]: the “%Inh” value in the assay with MET is 0%; in the assay with MINK it was 80%; in the assay on MKK7, 10%; with MKNK1 it was 0%; in the assay with MKNK2, 0%; with MLCK, 8%. For the same molecule, the “%Inh” value was 0% in the assay on MLK1, 0% in the assay with MLK2, 17% in the assay with MLK3 and 16% in the assay on MRCKA.

On to `COc1ccc(Nc2nccc(N3CCC(NS(=O)(=O)c4ccc(NC(C)=O)cc4)C3)n2)cc1` (centres unmarked) [GSK1379729], for which the “%Inh” value in the assay with MET is 10%; in the assay on MINK, 3%; in the assay with MKK7, 19%; in the assay on MKNK1, 22%; with MKNK2 it was 0%; in the assay with MLCK it was 0%. In addition, the “%Inh” value in the assay on MLK1 came to 0%; with MLK2, 48%; in the assay on MLK3, 18%; in the assay on MRCKA it was 10%.

Consider `Nc1nccc2scc(-c3ccc4c(c3)CCN4C(=O)Cc3ccccc3)c12` [GSK2576924], for which the “%Inh” value worked out at 0% in the assay on MET; 7% with MINK; 9% in the assay on MKK7; 3% in the assay with MKNK1; 2% with MKNK2; 3% in the assay with MLCK. The “%Inh” value came to 0% in the assay with MLK1, 0% in the assay on MLK2, 5% in the assay with MLK3 and 11% with MRCKA.

Regarding `COc1cc(OC)cc(-c2cc3cnc(N)nc3nc2NC(=O)NC(C)(C)C)c1`, the “%Inh” value in the assay on MET worked out at 0%; in the assay on MINK, 9%; with MKK7, 0%; in the assay with MKNK1, 0%; in the assay on MKNK2, 0%; in the assay with MLCK it was 0%. Also, the “%Inh” value in the assay on MLK1, in the assay with MLK2, with MLK3 and with MRCKA was 0% in each case.

Consider `COc1cc2nccc(Nc3cccc(Oc4ccccc4)c3)c2cc1OC.Cl` [GW284543], for which the “%Inh” value in the assay with MET was determined as 0%; in the assay on MINK it was 0%; in the assay with MKK7 it was 0%; in the assay on MKNK1 it was 0%; with MKNK2 it was 0%; with MLCK it was 4%. The “%Inh” value in the assay with MLK1 was 0%; with MLK2, 0%; in the assay with MLK3 it was 11%; in the assay with MRCKA it was 4%.

As for `COc1ccc(-n2cnc3c(N)ncnc32)cc1` [SKF-97236], the “%Inh” value came to 0% in the assay on MET; 9% in the assay on MINK; 15% in the assay on MKK7; 9% with MKNK1; 33% in the assay with MKNK2; 11% with MLCK. Also, the “%Inh” value in the assay on MLK1 is 0%; in the assay on MLK2, 37%; with MLK3, 20%; in the assay with MRCKA, 0%.

Consider `Cc1ccc(-c2ccc3c(ccc4sc5c(c43)NC[C@@H](C)N=C5N(C)C)n2)cn1`, for which the “%Inh” value in the assay with MET, in the assay on MINK, in the assay on MKK7, in the assay on MKNK1, in the assay with MKNK2 and with MLCK was 0% in each case. Besides, the “%Inh” value in the assay with MLK1, in the assay with MLK2, in the assay on MLK3 and in the assay with MRCKA was 0% each time.

In the case of `Cc1ccc(Oc2ccc(Nc3ncnc4cc[nH]c34)cc2C)cn1`, the “%Inh” value was determined as 4% in the assay with MET; 10% in the assay with MINK; 0% in the assay with MKK7; 34% in the assay with MKNK1; 41% in the assay on MKNK2; 0% with MLCK. For the same molecule, the “%Inh” value is reported as 5% with MLK1, 19% in the assay on MLK2, 1% in the assay with MLK3 and 0% in the assay on MRCKA.

Consider `COc1cccc(-n2cnc3c(N)ncnc32)c1` [SKF-97416], for which the “%Inh” value with MET was found to be 0%; in the assay with MINK, 22%; in the assay on MKK7 it was 30%; with MKNK1, 0%; in the assay on MKNK2, 31%; in the assay with MLCK, 5%. Further, the “%Inh” value turned out to be 2% in the assay with MLK1, 0% in the assay on MLK2, 0% with MLK3 and 13% with MRCKA.

Regarding `CCC(=O)c1c(-c2ccccc2)c2cc(Cl)ccc2c(=O)n1Cc1cc(S(C)(=O)=O)n(CCC(C)(C)O)n1`, the “%Inh” value in the assay with MET is on record as 0%; in the assay with MINK it was 0%; in the assay with MKK7 it was 0%; in the assay on MKNK1, 0%; with MKNK2, 0%; in the assay with MLCK, 7%. The “%Inh” value in the assay with MLK1 is reported as 3%; in the assay on MLK2 it was 0%; in the assay with MLK3, 24%; with MRCKA it was 0%.

The values above are taken from publication PMC5540273 (PLoS ONE, 2017).
